Experimental data published in article PMC5540273 (PLoS ONE, 2017).

Columns and labels:
Conditions in all cases: concentration: 1 μM, replicates: in singlicate; n = 1
CHEK2 = system: CHEK2
CIT = system: CIT
CLK1 = system: CLK1
CLK2 = system: CLK2
CLK3 = system: CLK3
CLK4 = system: CLK4
CSF1R-autoinhibited = system: CSF1R-autoinhibited
CSF1R = system: CSF1R
CSK = system: CSK
CSNK1A1L = system: CSNK1A1L
CSNK1A1 = system: CSNK1A1
CSNK1D = system: CSNK1D
CSNK1E = system: CSNK1E
CSNK1G1 = system: CSNK1G1
CSNK1G2 = system: CSNK1G2
CSNK1G3 = system: CSNK1G3
CSNK2A1 = system: CSNK2A1
CSNK2A2 = system: CSNK2A2
CTK = system: T1, CTK
T1 construct: gene MATK

DAPK1 = system: DAPK1
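Also: KINOMEscan kinase panel screen.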

In the case of `Cc1cc(N2Cc3ccccc3C2)nc(Nc2ccc(S(=O)(=O)N3CCOCC3)cc2)n1.Cl` [GSK1669917], the “%Inh” value (CHEK2) is reported as 0%, the “%Inh” value (CIT) is reported as 0% and the “%Inh” value (CLK1) is reported as 9%. For the same molecule, the “%Inh” value (CLK2) was 0%, the “%Inh” value (CLK3) was 1% and the “%Inh” value (CLK4) was 11%. For the same molecule, the “%Inh” value (CSF1R-autoinhibited) was 0%, the “%Inh” value (CSF1R) was 4% and the “%Inh” value (CSK) was 0%. For the same molecule, the “%Inh” value (CSNK1A1L) was 0%, the “%Inh” value (CSNK1A1) was 0% and the “%Inh” value (CSNK1D) was 0%. The “%Inh” value (CSNK1E) was 4%, the “%Inh” value (CSNK1G1) was 0% and the “%Inh” value (CSNK1G2) was 0%. The “%Inh” value (CSNK1G3) was 19%, the “%Inh” value (CSNK2A1) was 2% and the “%Inh” value (CSNK2A2) was 7%. The “%Inh” value (CTK) was 0% and the “%Inh” value (DAPK1) was 0%.
`Cc1ccc(C(=O)Nc2ccc(Nc3ccnc4cc(-c5ccccn5)ccc34)cc2O)cc1.Cl` [GW440146] was tested, and the “%Inh” value (CHEK2) was 4%, the “%Inh” value (CIT) was 2% and the “%Inh” value (CLK1) was 13%. The “%Inh” value (CLK2) was 1%, the “%Inh” value (CLK3) was 0% and the “%Inh” value (CLK4) was 23%. The “%Inh” value (CSF1R-autoinhibited) was 0%, the “%Inh” value (CSF1R) was 35% and the “%Inh” value (CSK) was 34%. The “%Inh” value (CSNK1A1L) was 0%, the “%Inh” value (CSNK1A1) was 0% and the “%Inh” value (CSNK1D) was 7%. For the same molecule, the “%Inh” value (CSNK1E) was 23%, the “%Inh” value (CSNK1G1) was 0% and the “%Inh” value (CSNK1G2) was 0%. For the same molecule, the “%Inh” value (CSNK1G3) was 4%, the “%Inh” value (CSNK2A1) was 0% and the “%Inh” value (CSNK2A2) was 0%. For the same molecule, the “%Inh” value (CTK) was 0% and the “%Inh” value (DAPK1) was 0%.
`COc1ccc2nc(-c3cccc(C)n3)nc(Nc3ccncc3)c2c1` [GSK204919] was tested, and the “%Inh” value (CHEK2) was 0%, the “%Inh” value (CIT) was 73% and the “%Inh” value (CLK1) was 18%. The “%Inh” value (CLK2) was 0%, the “%Inh” value (CLK3) was 2% and the “%Inh” value (CLK4) was 26%. The “%Inh” value (CSF1R-autoinhibited) was 0%, the “%Inh” value (CSF1R) was 3% and the “%Inh” value (CSK) was 0%. For the same molecule, the “%Inh” value (CSNK1A1L) was 5%, the “%Inh” value (CSNK1A1) was 31% and the “%Inh” value (CSNK1D) was 49%. For the same molecule, the “%Inh” value (CSNK1E) was 64%, the “%Inh” value (CSNK1G1) was 0% and the “%Inh” value (CSNK1G2) was 0%. For the same molecule, the “%Inh” value (CSNK1G3) was 7%, the “%Inh” value (CSNK2A1) was 4% and the “%Inh” value (CSNK2A2) was 0%. The “%Inh” value (CTK) was 0% and the “%Inh” value (DAPK1) was 0%.
`Cc1cccc(-c2nc(Nc3cccc(C(N)=O)c3)c3ccccc3n2)n1` [GW876019] was tested, and the “%Inh” value (CHEK2) was 0%, the “%Inh” value (CIT) was 45% and the “%Inh” value (CLK1) was 18%. The “%Inh” value (CLK2) was 6%, the “%Inh” value (CLK3) was 14% and the “%Inh” value (CLK4) was 0%. For the same molecule, the “%Inh” value (CSF1R-autoinhibited) was 0%, the “%Inh” value (CSF1R) was 0% and the “%Inh” value (CSK) was 0%. The “%Inh” value (CSNK1A1L) was 3%, the “%Inh” value (CSNK1A1) was 37% and the “%Inh” value (CSNK1D) was 8%. The “%Inh” value (CSNK1E) was 15%, the “%Inh” value (CSNK1G1) was 0% and the “%Inh” value (CSNK1G2) was 0%. For the same molecule, the “%Inh” value (CSNK1G3) was 18%, the “%Inh” value (CSNK2A1) was 30% and the “%Inh” value (CSNK2A2) was 19%. For the same molecule, the “%Inh” value (CTK) was 13% and the “%Inh” value (DAPK1) was 15%.
`CS(=O)(=O)c1ccc(-c2nc3n(c2-c2ccncc2)CCC3)cc1` [SKF-105942] was tested, and the “%Inh” value (CHEK2) was 0%, the “%Inh” value (CIT) was 4% and the “%Inh” value (CLK1) was 11%. For the same molecule, the “%Inh” value (CLK2) was 0%, the “%Inh” value (CLK3) was 0% and the “%Inh” value (CLK4) was 0%. For the same molecule, the “%Inh” value (CSF1R-autoinhibited) was 0%, the “%Inh” value (CSF1R) was 0% and the “%Inh” value (CSK) was 100%. For the same molecule, the “%Inh” value (CSNK1A1L) was 2%, the “%Inh” value (CSNK1A1) was 0% and the “%Inh” value (CSNK1D) was 6%. The “%Inh” value (CSNK1E) was 22%, the “%Inh” value (CSNK1G1) was 4% and the “%Inh” value (CSNK1G2) was 0%. For the same molecule, the “%Inh” value (CSNK1G3) was 2%, the “%Inh” value (CSNK2A1) was 0% and the “%Inh” value (CSNK2A2) was 9%. For the same molecule, the “%Inh” value (CTK) was 0% and the “%Inh” value (DAPK1) was 0%.
For `Cl.Oc1ccc(-c2nc(-c3ccccc3)[nH]c2-c2ccncc2)cc1` [SB-428218], the “%Inh” value (CHEK2) was 0%, the “%Inh” value (CIT) was 0% and the “%Inh” value (CLK1) was 0%. The “%Inh” value (CLK2) was 6%, the “%Inh” value (CLK3) was 0% and the “%Inh” value (CLK4) was 0%. The “%Inh” value (CSF1R-autoinhibited) was 55%, the “%Inh” value (CSF1R) was 10% and the “%Inh” value (CSK) was 0%. For the same molecule, the “%Inh” value (CSNK1A1L) was 11%, the “%Inh” value (CSNK1A1) was 0% and the “%Inh” value (CSNK1D) was 37%. The “%Inh” value (CSNK1E) was 28%, the “%Inh” value (CSNK1G1) was 18% and the “%Inh” value (CSNK1G2) was 0%. The “%Inh” value (CSNK1G3) was 0%, the “%Inh” value (CSNK2A1) was 0% and the “%Inh” value (CSNK2A2) was 0%. The “%Inh” value (CTK) was 0% and the “%Inh” value (DAPK1) was 3%.
With `Fc1cc(Cl)ccc1Nc1ccnc2cc(-c3ccc(CN4CCCCC4)o3)ccc12` [GW560116] the “%Inh” value (CHEK2) was 35%, the “%Inh” value (CIT) was 63% and the “%Inh” value (CLK1) was 11%. The “%Inh” value (CLK2) was 0%, the “%Inh” value (CLK3) was 0% and the “%Inh” value (CLK4) was 27%. For the same molecule, the “%Inh” value (CSF1R-autoinhibited) was 0%, the “%Inh” value (CSF1R) was 20% and the “%Inh” value (CSK) was 0%. For the same molecule, the “%Inh” value (CSNK1A1L) was 1%, the “%Inh” value (CSNK1A1) was 0% and the “%Inh” value (CSNK1D) was 7%. For the same molecule, the “%Inh” value (CSNK1E) was 46%, the “%Inh” value (CSNK1G1) was 11% and the “%Inh” value (CSNK1G2) was 0%. For the same molecule, the “%Inh” value (CSNK1G3) was 23%, the “%Inh” value (CSNK2A1) was 0% and the “%Inh” value (CSNK2A2) was 94.6%. The “%Inh” value (CTK) was 0% and the “%Inh” value (DAPK1) was 1%.
